From PubChem BioAssay (Tox21)
Records with an inconclusive call do not appear. A call without a number means that no potency is given here. The source made the active and inactive calls. The call rests on the fitted dose curve; in most records, active means well fitted activation curve with a large enough effect in the signal ratio in the repeat runs (not every such curve was filed as active); inconclusive means weak or mixed curves; inactive means flat fitted curve, though single readings scatter; the % refers to the signal ratio.

Assay: p53 small molecule agonists, cell-based qHTS assay (AID 1963582)
Settings: HCT-116 p53RE-bla reporter, beta-lactamase FRET ratio, 16 h; series mostly up to 66 µM; activation: at the top concentration
From the text: National Center for Advancing Translational Sciences [NCATS]
Division of Preclinical Innovation [DPI]
U.S. Environmental Protection Agency [EPA]
National Institutes of Environmental Health Sciences [NIEHS]
National Toxicology Program [NTP]
U.S. Food and Drug Administration [FDA]
p53, a tumor suppressor protein, is activated following cellular insult, including DNA damage and other cellular stresses. The activation of p53 regulates cell fate by inducing DNA repair, cell cycle arrest, apoptosis, or cellular senescence. The activation of p53, therefore, is a good indicator of DNA damage and other cellular stresses. […] The activation of the reporter gene under culture conditions can be detected by fluorescence intensity. This cell line was used to screen the Tox21 10K compound library in a 1536-well plate format and to identify agonists that activate the p53 signaling pathway.
Tox21 Assay Protocol Summary:
The p53RE-bla cells were dispensed at 4,000 cells/5 ul/well in 1536-well black wall/clear bottom plates using a Multidrop dispenser. After the assay plates were incubated at a 37 C/5% CO2 incubator for 5 hours, 23 nL of compounds dissolved in DMSO, positive controls or DMSO only was transferred to the assay plate by a pin tool. The plates were incubated at 37 C for 16 hours. After 1 uL of LiveBLAzerTM B/G FRET substrate was added using a Flying Reagent Dispenser, the plates were incubated at room temperature for 2 hours, and fluorescence intensity was measured by an Envision plate reader.
Potency means the concentration at half of the fitted maximal effect.

Q: For `CC(C)(C)C(O)(CCc1ccc(Cl)cc1)Cn1cncn1` (stereo not given), which Potency is on record?
A: inactive

Q: For `CC1(C)CC(=O)CC(C)(C)N1[O]`, which “activation” value is on record?
A: 3.65% (inactive)

Q: For `CCCCCON=O`, which “activation” value is on record?
A: 0.168% (inactive)

Q: With `CCCCCCCCCCCOC(=O)c1ccccc1C(=O)OCCCCCCCCCCC` as the molecule, how does the Potency read?
A: inactive

Q: For `Cc1ccc2c(c1N)C(=O)c1ccccc1C2=O`, which Potency is on record?
A: inactive

Q: With `CNC(=O)O/N=C(\SC)C(=O)N(C)C` as the molecule, how does the Potency read?
A: inactive

Q: With `COC(=O)Cc1ccccc1` as the molecule, how does the “activation” value read?
A: -0.146% (inactive)

Q: For `Cc1cc(-c2cc(C)c(N)c(C)c2)cc(C)c1N`, which Potency is on record?
A: inactive

Q: For `O=C(CCl)c1ccccc1`, which Potency is on record?
A: inactive

Q: Which Potency does the source give for `c1ccc(OP(Oc2ccccc2)Oc2ccccc2)cc1` here?
A: inactive

Q: With `Clc1cccc(C(Cl)(Cl)Cl)n1` as the molecule, how does the Potency read?
A: inactive

Q: Which “activation” value does the source give for `CN1C(=O)CN=C(c2ccccc2)c2cc(Cl)ccc21` here?
A: -1.3% [at 30.3 µM] (inactive)

Q: For `CCC12COCN1COC2`, which Potency is on record?
A: inactive

Q: With `S=c1[nH]c2ccccc2[nH]1` as the molecule, how does the Potency read?
A: inactive

Q: For `O=[N+]([O-])c1c(Cl)c(Cl)c(Cl)c(Cl)c1Cl`, which “activation” value is on record?
A: 0.377% (inactive)

Q: With `Cc1cc(Cl)ccc1OC(C)C(=O)O` (stereo not given) as the molecule, how does the Potency read?
A: inactive

Q: With `CNC(=O)O/N=C/C(C)(C)S(C)(=O)=O` as the molecule, how does the Potency read?
A: inactive

Q: With `O=[N+]([O-])c1ccc(Cl)cc1` as the molecule, how does the Potency read?
A: inactive

Q: Which “activation” value does the source give for `CCCCCCCCCCCCCCn1cc[n+](C)c1` here?
A: 3.51% (inactive)

Q: For `CC(C)(Cl)Cl`, which Potency is on record?
A: inactive

Q: For `N#CC(c1ccccc1)c1ccccc1`, which Potency is on record?
A: inactive

Q: With `N#CC(Cl)(Cl)Cl` as the molecule, how does the “activation” value read?
A: 4.93% (inactive)

Q: For `C=CCN(CC=C)C(=O)C(Cl)Cl`, which Potency is on record?
A: inactive

Q: With `CCCCNC(=O)n1c(NC(=O)OC)nc2ccccc21` as the molecule, how does the Potency read?
A: 10.2 µM (active)

Q: Which “activation” value does the source give for `O=P(O)(Oc1ccccc1)Oc1ccccc1` here?
A: -6.65% (inactive)

Q: For `C1CS1`, which “activation” value is on record?
A: -4.82% (inactive)

Q: Which “activation” value does the source give for `Cc1cccc(C#N)c1` here?
A: 1.81% (inactive)

Q: Which Potency does the source give for `CCC(=O)O[C@H]1CC[C@H]2[C@@H]3CCC4=CC(=O)CC[C@]4(C)[C@H]3CC[C@]12C` here?
A: inactive

Q: With `CCCCCCCCCCBr` as the molecule, how does the “activation” value read?
A: 0.262% (inactive)

Q: With `O=C(NC(=O)c1ccccc1Cl)Nc1ccc(OC(F)(F)F)cc1` as the molecule, how does the “activation” value read?
A: 1.18% (inactive)

Q: For `O=C/C=C/c1ccccc1`, which Potency is on record?
A: inactive

Q: Which “activation” value does the source give for `Nc1ccc(Cl)cc1` here?
A: -2.85% (inactive)

Q: Which Potency does the source give for `C[N+](C)(C)C` here?
A: inactive

Q: For `Nc1nc(N)nc(Cl)n1`, which “activation” value is on record?
A: 0.656% (inactive)

Q: With `CSc1nc(NC(C)C)nc(NC(C)C)n1` as the molecule, how does the “activation” value read?
A: -1.96% (inactive)

Q: With `ClC1C(Cl)C(Cl)C(Cl)C(Cl)C1Cl` (stereo not given) as the molecule, how does the Potency read?
A: inactive

Q: Which “activation” value does the source give for `O=C/C=C/c1ccco1` here?
A: -0.779% (inactive)

Q: Which Potency does the source give for `CCN(N=O)C(N)=O` here?
A: inactive

Q: For `OCc1ccco1`, which Potency is on record?
A: inactive

Q: With `CNC(=O)O/N=C/C(C)(C)SC` as the molecule, how does the Potency read?
A: inactive
